SW480 rerep – inducers of DNA re-replication in SW480 colon cancer cells; SW480 DNA re-replication, Hoechst DNA content imaging, 48 h; Potency, µM (titrated, usually from 46.1 µM), hits mostly activators; actives 1.8% (n = 340,000); note: nearly all actives have a fitted effect of over 55% in size
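Image-based read-out: total Hoechst fluorescence of nuclei (405 nm excitation, 500-530 nm emission), with hits raising the fraction of high-intensity nuclei. SW480 colon cells incubated 48 hr with compounds at 37 C.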
KB-3-1 cytotox – kills parental KB-3-1 adenocarcinoma cells; Potency, µM (series often up to 46.1 µM), hits mostly cytotoxic; KB-3-1 viability, CellTiter-Glo ATP luminescence, 72 h; actives 1.4% (n = 400,000); note: nearly all actives have a fitted effect of over 60% in size
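Cytotoxicity measured as CellTiter-Glo luminescence after 72 h at 37 C. Compound titrations were pinned onto drug-naive KB-3-1 parental adenocarcinoma cells grown in DMEM with 10% FBS, and normalized data fitted to concentration-response curves.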
KB-V1 MDR tox – kills drug-selected multidrug resistant KB-V1 cells. KB-V1 MDR cells viability, CellTiter-Glo, 72 h. actives 3.4% (n = 400,000). Potency, µM (series often up to 46.1 µM), hits mostly cytotoxic; note: nearly all actives have a fitted effect of over 60% in size
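Cytotoxicity via CellTiter-Glo luminescence after 72 h compound exposure at 37 degrees C. Cells: drug-selected KB-V1 line, DMEM phenol-red free plus 10% FBS. Compounds tested at multiple concentrations; normalized data fitted to concentration-effect curves.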
ELG1 DNA repair – blocks ELG1-dependent DNA repair in HEK293T cells; AID 504467; actives 2.3% (n = 330,000); Potency, µM (highest dose often 46.1 µM), actives largely listed as inhibitors; HEK293T ELG1-luciferase reporter, luminescence, 16 h; DNA damage induced by 5-fluorouridine; note: nearly all actives have a fitted effect of over 55% in size
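Step one: seed 2,000 cells per well. Step two: pin-transfer compound or DMSO alongside 5-fluorouridine. Step three: incubate 16 hr, 37 °C, 5% CO2. Step four: add ONE-Glo, wait 30 min, read luminescence.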
MCF10A rereplic – inducers of DNA re-replication in MCF 10A breast cells | Potency, µM (highest dose often 46.1 µM), actives largely listed as activators | MCF 10A DNA re-replication, Hoechst nuclear intensity, 48 h | actives 2.9% (n = 350,000); note: nearly all actives have a fitted effect of over 50% in size
ELG1 FLuc counter – luciferase inhibition in cell-free luciferin readout for ELG1 hits | shares compounds with ELG1 DNA repair | cell-free firefly luciferase luminescence counter-screen, ViewLux | Potency, µM (top dose mostly 46.1 µM), hits mostly inhibitors | actives 3% (n = 350) | AID 624247
ELG1 Luc conf – confirmation of human ELG1-dependent DNA repair inhibitors. shares compounds with ELG1 DNA repair. HEK293T ELG1-luciferase levels, luminescence; cells co-treated with 5-fluorouridine. Potency, µM (top dose mostly 46.1 µM), actives largely listed as inhibitors. actives 68% (n = 670). AID 624248; note: nearly all actives have a fitted effect of over 55% in size
Target sequence (Q96QE3 whole entry, looked up): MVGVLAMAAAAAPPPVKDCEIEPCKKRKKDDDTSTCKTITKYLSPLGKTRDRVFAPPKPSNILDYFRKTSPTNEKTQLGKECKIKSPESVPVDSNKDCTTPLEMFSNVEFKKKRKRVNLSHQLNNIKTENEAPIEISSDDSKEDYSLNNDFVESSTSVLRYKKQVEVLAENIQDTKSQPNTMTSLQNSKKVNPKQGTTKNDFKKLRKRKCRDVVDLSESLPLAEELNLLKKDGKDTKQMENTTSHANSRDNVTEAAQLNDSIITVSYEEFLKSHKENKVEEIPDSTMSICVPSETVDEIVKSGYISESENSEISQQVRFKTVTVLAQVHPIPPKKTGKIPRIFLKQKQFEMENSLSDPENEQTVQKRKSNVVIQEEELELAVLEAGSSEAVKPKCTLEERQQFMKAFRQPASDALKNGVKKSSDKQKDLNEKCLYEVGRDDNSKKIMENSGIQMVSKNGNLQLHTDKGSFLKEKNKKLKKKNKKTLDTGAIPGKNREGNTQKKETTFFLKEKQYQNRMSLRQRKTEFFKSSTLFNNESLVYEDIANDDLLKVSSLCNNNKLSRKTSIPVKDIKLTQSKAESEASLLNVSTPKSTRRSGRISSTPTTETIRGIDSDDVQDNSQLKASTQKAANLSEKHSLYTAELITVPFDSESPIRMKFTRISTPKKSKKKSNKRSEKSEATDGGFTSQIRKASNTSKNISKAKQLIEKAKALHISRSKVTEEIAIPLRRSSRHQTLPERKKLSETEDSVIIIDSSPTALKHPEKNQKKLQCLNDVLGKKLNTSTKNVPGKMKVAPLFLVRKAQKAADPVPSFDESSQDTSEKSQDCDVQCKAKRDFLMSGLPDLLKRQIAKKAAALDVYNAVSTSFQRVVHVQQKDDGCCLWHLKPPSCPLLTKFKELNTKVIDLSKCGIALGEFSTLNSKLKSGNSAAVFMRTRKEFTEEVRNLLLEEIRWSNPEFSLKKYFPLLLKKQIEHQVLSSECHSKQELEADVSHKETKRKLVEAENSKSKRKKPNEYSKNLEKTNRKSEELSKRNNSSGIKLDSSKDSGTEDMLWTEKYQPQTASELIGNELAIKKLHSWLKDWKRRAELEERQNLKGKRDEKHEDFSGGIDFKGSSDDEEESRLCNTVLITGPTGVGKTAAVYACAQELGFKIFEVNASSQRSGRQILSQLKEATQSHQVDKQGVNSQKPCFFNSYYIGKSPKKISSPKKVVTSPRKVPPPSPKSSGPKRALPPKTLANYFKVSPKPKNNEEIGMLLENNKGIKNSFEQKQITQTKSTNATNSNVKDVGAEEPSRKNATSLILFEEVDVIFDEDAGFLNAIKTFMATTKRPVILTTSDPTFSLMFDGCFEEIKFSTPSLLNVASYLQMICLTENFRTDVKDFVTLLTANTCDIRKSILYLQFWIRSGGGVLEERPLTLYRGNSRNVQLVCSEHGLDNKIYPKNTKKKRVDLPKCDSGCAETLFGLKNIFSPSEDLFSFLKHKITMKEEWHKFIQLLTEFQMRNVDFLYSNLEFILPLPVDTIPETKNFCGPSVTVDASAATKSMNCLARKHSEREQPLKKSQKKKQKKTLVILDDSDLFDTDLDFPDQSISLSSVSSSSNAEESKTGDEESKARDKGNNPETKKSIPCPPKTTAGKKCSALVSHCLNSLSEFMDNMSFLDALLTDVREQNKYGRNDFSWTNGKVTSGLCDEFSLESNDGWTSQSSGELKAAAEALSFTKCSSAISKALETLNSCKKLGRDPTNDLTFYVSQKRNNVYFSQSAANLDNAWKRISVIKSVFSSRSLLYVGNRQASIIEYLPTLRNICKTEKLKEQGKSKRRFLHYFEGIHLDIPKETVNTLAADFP
ELG1-Luc MMS – confirmation of human ELG1 repair inhibitors, MMS stimulated. actives 53% (n = 670). AID 624249. Potency, µM (doses to about 46.1 µM), actives largely listed as inhibitors. HEK293T luciferase-tagged ELG1 level, MMS stimulated. shares compounds with ELG1 DNA repair; note: nearly all actives have a fitted effect of over 60% in size
ELG1 5-FU – confirmation of ELG1 repair inhibitors: viability with 5FU. cell viability with 5-FU, ELG1-dependent repair. 670 tested, under 10 active. Potency, µM (doses to about 46.1 µM), usual class: cytotoxic. shares compounds with ELG1 DNA repair. AID 624250;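 note: ELG1-luc HEK293T cells cotreated with 5-fluorouridine at 10 µM final; viability measured 16 h after compound addition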
ELG1 MMS viab – confirmation of ELG1 repair inhibitors: viability with MMS | shares compounds with ELG1 DNA repair | Cell viability with MMS, ELG1-dependent DNA repair | Potency, µM (series often up to 46.1 µM), usual class: cytotoxic | actives 33% (n = 670) | AID 624251;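 note: ELG1-luc HEK293T cells co-treated with 10 µM MMS; viability read 16 h after compound addition; nearly all actives have a fitted effect of over 60% in size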
Cell viab unstim – unstimulated viability counter-screen for ELG1 repair hits; cell viability counter-screen, unstimulated, luminescence; shares compounds with ELG1 DNA repair; actives 8% (n = 900); Potency, µM (titrated, usually from 45.9 µM), most hits filed as cytotoxic;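 note: compound exposure lasted 16 hours before reading; nearly all actives have a fitted effect of over 55% in size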
FLuc enzyme – inhibits purified firefly luciferase, counter-screen for ELG1 hits. purified firefly luciferase, luminescence counter-screen. shares compounds with ELG1 DNA repair. actives 10% (n = 350). Potency, µM (titrated, usually from 57.5 µM), most hits filed as inhibitors
Numbers stand for hits; – = inactive; ? = inconclusive; · = no result shown; [ ] = remark or other dose. Hits are enriched below; roughly 8.1% of the tested compounds scored in any of these assays. Calls come from the whole dose curve; as a rule, active = well fitted curve in the direction sought with a large enough effect; inconclusive = small, poorly fitted or top-dose-only effect, or another doubt; inactive = no such curve, though single readings can be large; an effect the other way counts as inactive or inconclusive.

SMILES	SW480 rerep	KB-3-1 cytotox	KB-V1 MDR tox	ELG1 DNA repair	MCF10A rereplic	ELG1 Luc conf	ELG1-Luc MMS	ELG1 5-FU	ELG1 MMS viab	Cell viab unstim	others
O=C(Nc1nonc1NC(=O)c1cccs1)c1cccs1	–	?	10µM	4.1µM	–[9.22 µM]	?	4.4µM	–	5µM	?
N#CC(C#N)=Cc1cc2ccccc2nc1N1CCOCC1	–	?	–	–	?	·	·	·	·	·
CCCCCn1c(=O)[nH]c2cc(C(=O)N3CCN(Cc4ccc5c(c4)OCO5)CC3)ccc2c1=O	–	–	–	0.46µM	–	?	0.22µM	–	0.22µM	?	ELG1 FLuc counter=–;FLuc enzyme=–
COc1ccc(N2CCN(C(=O)c3ccc4c(=O)n(CCc5ccc(OC)c(OC)c5)c(=O)[nH]c4c3)CC2)cc1	–	–	?	1.8µM	–	16µM	13µM	–	?	?
CC1(C)C(CSc2nc3ccccc3[nH]2)C1(Cl)Cl (configuration not stated)	?	–	–	–	?	·	·	·	·	·
O=C(Nc1ccccc1)C1=C[C@H](C2CCCCC2)C[C@H](OCc2ccc(CO)cc2)O1	–[9.22 µM]	–	–	–	?	·	·	·	·	·
COc1ccc(S(=O)(=O)N2CCN(c3cccc(C)c3C)CC2)cc1	–	–	–	–	–	·	·	·	·	·
Cc1ccc(S(=O)(=O)Nc2cc3c4c(c2)CCN4C(=O)CC3)cc1	–	–	?	?	?	·	·	·	·	–	ELG1 FLuc counter=–;FLuc enzyme=–
CN(C)/C=C1\SC(=S)N(c2ccc(Br)cc2)C1=O	–	–	–	?	–	·	·	·	·	·
COc1ccc(CN2CCN(Cc3ccc(C)cc3)CC2)c(OC)c1	–	–	–	–	?	·	·	·	·	·
Cn1c(CCNC(=O)c2ccco2)nc2cc(NC(=O)c3ccccc3)ccc21	–	–	–	?	–	·	·	·	·	·
COc1ccc(/C=C/c2onc(C)c2S(=O)(=O)N2CCC(C(=O)N3CCCCCC3)CC2)cc1	–	?	–	2.6µM	?	3.1µM	16µM	?	–	–
Cc1cccc(/C=C/c2onc(C)c2S(=O)(=O)N2CCC(C(=O)N3CCCCC3)CC2)c1	–	–	–	2.9µM	–	2.2µM	?	?	–	–
Brc1ccc(NC2=Nc3ccccc3CC2)cc1	?	–	–	?	?	·	·	·	·	·
O=S(=O)(CS(=O)(=O)c1ccccc1)c1ccccc1	–	?	–	·	–	·	·	·	·	·
CCN(CC)S(=O)(=O)c1ccc(O)c(C(=O)OCC(=O)N(C)Cc2ccccc2)c1	–	–	–	?	–	·	·	·	·	·
CN(Cc1ccccc1)C(=O)c1[nH]cnc1C(=O)Nc1ccc(Cl)cc1	–	?	?	–	–	·	·	·	·	·
COc1ccc(CCN2C(=O)c3cccc4cccc(c34)C2=O)cc1OC	–	–	–	–	–	·	·	·	·	·
COc1ccc(NC(=O)c2cc(-c3cc(OC)c(OC)c(OC)c3)nc3ccccc23)cc1OC	–	?	20.6µM	1.83µM	–	1.12µM	19.9µM	?	?	–
CC1(C)CC(=O)c2cc(C(=O)O)c(=O)n(-c3ccccc3)c2C1	–	–	–	–	–	·	·	·	·	·

Bioassay records: PubChem BioAssay, National Center for Advancing Translational Sciences (NCATS)
